VCAM1 TNFa pot – TNF alpha stimulated VCAM1 expression potentiation; AID 808; actives 0.19% (n = 93,000); HUVEC TNFa-stimulated VCAM-1 immunofluorescence, high-content imaging; scaled per plate to unstimulated/TNFa-only wells; activation, % at 2 µM;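 active = activation above the screen mean plus 3 SD, with well images confirming the hit on visual review, cut at about 28% in these data, passing the limit was not always enough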;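 also: signal is the number of cytoplasmic VCAM-1 stained grains per positive cell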
VCAM1 pot confirm – potentiators of TNFa-induced VCAM1 expression, confirmation, imaging, HUVEC, triplicate retest; shares compounds with VCAM1 TNFa pot; HUVEC TNFa-stimulated VCAM-1 immunofluorescence imaging; activation, % at 2 µM; 230 tested, under 10 active; AID 1034;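 active = activation above 30% in triplicate retests at 2 µM, then confirmed by visual review of the well images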;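 also: scaled per plate between unstimulated and TNFa-stimulated DMSO control wells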
Numbers without * were called inactive. Shown is part of a subset that was picked to be rich in hits.

SMILES	VCAM1 TNFa pot	others
CCOc1cccc(OCC)c2c(C)[n+](CC3CCCO3)c(C)c1-2 (centres undefined)	32*	VCAM1 pot confirm=4
Cn1c(=O)cc(OCC(=O)N2CCN(Cc3ccc4c(c3)OCO4)CC2)c2ccccc21	-16
CC(C)CCC1(CCc2ccncc2)C(=O)NC(=O)NC1=O	4
C/C(Cl)=C/CC1(CN2CCCC2=O)C(=O)NC(=O)NC1=O	106*	VCAM1 pot confirm=-15
CC1CN=C(Nc2ccc(N(C)C)cc2)S1 (centres undefined)	10
O=C(Nc1ccccc1OC(=O)N1CCOCC1)N1CCOCC1	-37
CCOC(=O)c1[nH]c(C)c(C(=O)N2CCC3(CC2)OCCO3)c1C	117*	VCAM1 pot confirm=-9
CS(=O)(=O)N1CCCC(C(=O)N2CCC3(CC2)OCCO3)C1 (centres undefined)	-1
COc1ccc(/C=C2\C(=N\O)C3CCN2CC3)cc1	12
COC(=O)c1cc2c(s1)=NC=NP=2(N1CCOCC1)N1CCOCC1	-8
O=C(N/N=C1/CN2CCC1CC2)c1cccc(O)c1	3
CCOP(=S)(OCC)c1ccc(N(C)C)cc1	10
Cc1cc(C)c(NC2=NCCCS2)c(C)c1	14
Cc1occc1C(=O)N1CCC2(CC1)OCCO2	-5
COc1ccc(Cl)cc1NC1=NCC(C)S1 (centres undefined)	0
Cc1ccccc1-n1c(C)nc2sccc2c1=O	-8
CCCCC(=O)C1C(=O)NC(=O)NC1=O	5
O=C1CN(C(=O)CN2CCCCC2)C(c2ccccc2)c2cc(Br)ccc2N1 (centres undefined)	-46
CC(Cc1ccccc1)NC(=O)NC(C)Cc1ccccc1 (centres undefined)	33*	VCAM1 pot confirm=-16
CCNc1ccc(P(=S)(N(C)C)N(C)C)cc1	-21

Screens: PubChem, Columbia University Molecular Screening Center
